Laboratory results taken from PubChem BioAssay (NCI).
About 83,000 compounds went through this panel and 20% of them were active in at least one assay; those are over-represented in the sample as a whole.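 96-well plates, one dose, 48 hours. Percent growth reported; active if below 10.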 Unmarked numbers belong to inactive results. Active and inactive are the calls of the source.

The compounds below were run on DU-145 prostate (assay: NCI-60 one-dose screen, 48 h (100 = growth as untreated, 0 = no growth, -100 = all killed)). Conditions: 10 µM unless noted.

| Structure (SMILES) | growth [%] |
| --- | --- |
| CCO/C=N/C1=C(C#N)C(c2ccc(F)cc2)c2sc3c(C)cccc3c2O1 (stereo not given) | 12.4 |
| COc1cc(-c2nc(SC(C)C)n(C(C)C)c(=O)c2C#N)ccc1OCc1ccccc1 | 99.1 |
| CCCCCc1ccc(S(=O)(=O)Nc2cccc(-c3csc(NCCN4CCN(C)CC4)n3)c2)cc1 | 74.3 |

What follows are compounds tested on K-562 leukemia in the same assay as above. Conditions: 10 µM unless noted.

| Structure (SMILES) | growth |
| --- | --- |
| CN1CCN(Cc2ccc(NC(=O)c3cncc(C#Cc4cnc5ccc(NCCCO)nn45)c3)cc2C(F)(F)F)CC1 | 0.484% (active) |
| COC(=O)c1[nH]nc2c1C1(C(=O)N(C)c3ccccc31)C(C#N)=C(N)O2 (stereo not given) | 113% |
| O=C(Cn1cc(-c2ccccc2)nn1)Nc1nc(-c2ccc(Cl)cc2)cs1 | 98% |
| COc1ccccc1N1CCN(C2=CC(=O)C(C)=C(C)C2=O)CC1 | 96.9% |
| NC(N)=Nc1ccc(Oc2cccc(Nc3ccc(Br)c(C(F)(F)F)c3)c2)cn1 | -30.3% (active) |
| Cn1ccnc1C(=O)/C=C/c1ccc(CNC(=O)c2ccc(F)cc2)cc1 | 11.3% |
| Cc1c(Cl)cccc1S(=O)(=O)Nc1ccc2c(c1)C(=O)N(C1CCC(=O)NC1=O)C2=O (stereo not given) | 101% |
| NS(=O)(=O)c1ccc(-n2cc(-c3cccc(NC(=O)c4ccc(N5CCOCC5)c(C(F)(F)F)c4)c3)nn2)cc1 | 19.3% |
| CCc1cccc2c3c(sc12)C(c1ccc(OC)cc1)C(C#N)=C(/N=C/c1ccc(Cl)cc1)O3 (stereo not given) | 11.1% |
| Nc1ncc(-c2ccc3ncnc(N4CCc5cc(F)c(F)cc54)c3c2)cn1 | 48.7% |
| COc1c(N2CC3CCCNC3C2)c(F)cc2c(=O)c(C(=O)N/N=C/c3ccc(Br)cc3)cn(C3CC3)c12 (stereo not given) | -18.5% (active) |
| O=C(NNc1nc2cc(F)c(F)cc2n2c(CN3CC4CNCC4C3)ccc12)c1ncccn1 (stereo not given) | 9.16% (active) |
| COc1ccc(/C=C(\C#N)C(=O)N2c3ccccc3Sc3ccc(SC)cc32)cc1F | 80.8% |
| Cc1ccc(NC(=O)CNc2cc(C(N)=O)cc(F)c2C)c(Cl)c1 | 94.2% |
| CNC(=O)c1cc(Oc2ccc3nc(NC(=O)c4cccc(OC(F)(F)F)c4)sc3c2)ccn1 | 61.8% |
| O=C1CCCC2=C1C(c1c[nH]c3ccc(Br)cc13)Cc1cc(Br)ccc1N2 (stereo not given) | 19.8% |
| COc1cc2oc(-c3cccc(C(=O)N[C@@H](CC(C)C)C(=O)OC(C)(C)C)c3)cc(=O)c2c(OC)c1OC | 36.7% |
| NC(N)=Nc1ccc(Nc2cccc(Nc3ccc(Cl)c(C(F)(F)F)c3)c2)cn1 | -2.73% (active) |
| CC(=O)c1nnn(-c2c(C(=O)n3nc(C)cc3C)sc(=S)n2-c2ccccc2)c1C | 102% |

| Structure (SMILES) | growth |
| --- | --- |
| CS(=O)(=O)Nc1cc(-c2ccc3ncc(C#N)c(N[C@H](CO)c4ccccc4)c3c2)cnc1Cl | 41.4% |
| COc1ccc(C(=O)CSc2nc3c(c(Nc4ccc(S(N)(=O)=O)cc4)n2)CCCC3)cc1 | 72.7% |
| CCn1c(SCC(=O)Nc2cccc(C(=O)/C=C/c3ccc(Br)cc3)c2)nc2ccccc2c1=O | 77.3% |
| N#Cc1c(Nc2ccccc2)nn2c(-c3ccc([N+](=O)[O-])cc3)ccnc12 | 112% |
| O=C(CCn1c[n+](CC(=O)c2ccc(-c3ccccc3)cc2)c2ccccc21)Nc1cccc2cccnc12 | 22.9% |
| COc1ccc(OC)c(-c2nc(SCC(=O)c3ccc(Br)cc3)nc(Nc3ccc(S(N)(=O)=O)cc3)c2C#N)c1 | 22.5% |
| FC(F)(F)c1cc(Nc2cccc(Oc3ccc(NC4=NCCN4)nc3)c2)ccc1Cl | -19% (active) |
| CCO/C=N/C1=C(C#N)C(c2ccc(OC)cc2)c2sc3c(CC)cccc3c2O1 (stereo not given) | 14.5% |
| COc1ccc2c(c1)c(CC(=O)[Se]CCC#N)c(C)n2C(=O)c1ccc(Cl)cc1 | 21.2% |
| CN(C)CCN(C)c1ccc2ncc(C#Cc3cncc(C(=O)Nc4ccc(CN5CCN(C)CC5)c(C(F)(F)F)c4)c3)n2n1 | 3.58% (active) |
| NC(=O)c1c(NC(=O)c2ccccc2C(F)(F)F)sc2c1CCC(=O)C2 | 11.7% |
| NC(N)=Nc1ccc(Oc2cccc(NC(N)=Nc3ccc(I)cc3F)c2)cc1 | 69.9% |
| COc1ccc(CCOc2cc3c(cc2OC)CCN(C(=O)NCc2cocn2)C3c2ccc(C)cc2C)cc1 (stereo not given) | 10% |
| CC(C)(C)c1ccc(C(=O)Nc2nc3ccc(O)cc3s2)cc1 | 8.79% (active) |
| CC1(C)CC[C@]2(C(=O)N3CCOCC3)CC[C@]3(C)C(=CC[C@@H]4[C@@]5(C)C/C(=C/c6ccccn6)C(=O)C(C)(C)[C@@H]5CC[C@]43C)[C@@H]2C1 | 34.5% |
| CCO/C=N/C1=C(C#N)C(c2ccc(F)cc2)c2sc3c(C)cccc3c2O1 (stereo not given) | 10.4% |
| COc1cc(-c2nc(SC(C)C)n(C(C)C)c(=O)c2C#N)ccc1OCc1ccccc1 | 38.8% |
| CCCCCc1ccc(S(=O)(=O)Nc2cccc(-c3csc(NCCN4CCN(C)CC4)n3)c2)cc1 | 0.356% (active) |
